Data from PubChem BioAssay (EPA / NIEHS).
Activity calls are given as the source filed them. Rule for the calls: active = hit-call score of the fitted dose curve at least 0.9, where 1 is the maximum; inactive = score below 0.9.

What was measured:
Conditions in all cases: mRNA level, 48 h; actives raise or lower the signal
[1] = read-out: Paternally Expressed 10 (PEG10), PEG10 (gene 23089); experiment: LTEA_HepaRG_PEG10: Life Technologies and Expression Analysis (LTEA) Assay for Paternally Expressed 10 (PEG10) using HepaRG (AID 2283520)
Outline: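 Differentiated HepaRG cells, plated 48 h then switched to serum-free induction medium, were exposed in duplicate for 48 h to eight half-log concentrations topping at 100 uM in 0.5% DMSO. PEG10 mRNA was quantified by TaqMan qRT-PCR, normalised to ACTB, GAPDH and POLR2A.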

[2] = read-out: Nuclear factor NF-kappa-B p105 subunit (Homo sapiens) (UniProt P19838); experiment: LTEA_HepaRG_NFKB1: Life Technologies and Expression Analysis (LTEA) Assay for Nuclear Factor Kappa B Subunit 1 (NFKB1) using HepaRG (AID 2283521)
Outline: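 Human HepaRG cells receive eight half-log concentrations, highest 100 uM, for 48 h. NFKB1 expression is then quantified by qRT-PCR and analysed for up- or down-regulation relative to 0.5% DMSO vehicle.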

[3] = read-out: Protein phosphatase 2A (PPP2R4), PTPA (gene 5524); experiment: LTEA_HepaRG_PPP2R4: Life Technologies and Expression Analysis (LTEA) Assay for Protein phosphatase 2A (PPP2R4) using HepaRG (AID 2283522)
Outline: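 Differentiated HepaRG cells in serum-free induction medium were exposed in duplicate for 48 h to eight concentrations, top 100 uM with half-log dilutions, in 0.5% DMSO. PPP2R4 mRNA was quantified by TaqMan qRT-PCR, normalized to ACTB, GAPDH and POLR2A.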

[4] = read-out: Phosphatase and tensin (PTEN), PTEN (gene 5728); experiment: LTEA_HepaRG_PTEN: Life Technologies and Expression Analysis (LTEA) Assay for Phosphatase and tensin (PTEN) using HepaRG (AID 2283523)
Outline: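 HepaRG cells, 48 h after plating, exposed in duplicate for 48 h in serum-free induction medium to 8 half-log concentrations up to 100 uM (0.5% DMSO). PTEN mRNA by qRT-PCR, normalized to ACTB, GAPDH, POLR2A; bidirectional fit versus DMSO.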

[5] = read-out: solute carrier (SLC22A1), SLC22A1 (gene 6580); experiment: LTEA_HepaRG_SLC22A1: Life Technologies and Expression Analysis (LTEA) Assay for solute carrier (SLC22A1) using HepaRG (AID 2283524)
Outline: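 Differentiated human HepaRG cells in serum-free induction medium, exposed 48 h in duplicate to 8-point half-log series from 100 µM top in 0.5% DMSO. SLC22A1 mRNA by TaqMan qRT-PCR normalized to ACTB, GAPDH, POLR2A; bidirectional fit versus DMSO.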

[6] = read-out: Pyruvate Dehydrogenase Kinase 4 (PDK4), PDK4 (gene 5166); experiment: LTEA_HepaRG_PDK4: Life Technologies and Expression Analysis (LTEA) Assay for Pyruvate Dehydrogenase Kinase 4 (PDK4) using HepaRG (AID 2283525)
Outline: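 HepaRG cells plated 48 h, then switched to serum-free induction medium and exposed in duplicate for 48 h to 8 half-log concentrations from 100 uM in 0.5% DMSO. PDK4 mRNA measured by qRT-PCR, normalized to ACTB, GAPDH and POLR2A; bidirectional fit versus DMSO.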

[7] = read-out: NAD(P)H dehydrogenase [quinone] 1 (NQO1), NQO1 (gene 1728); experiment: LTEA_HepaRG_NQO1: Life Technologies and Expression Analysis (LTEA) Assay for NAD(P)H dehydrogenase [quinone] 1 (NQO1) using HepaRG (AID 2283526)
Outline: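 Differentiated HepaRG cells, plated 48 h and then switched to serum-free induction medium, were exposed in duplicate for 48 h to 8-point half-log concentrations up to 100 uM in 0.5% DMSO. mRNA measured by qRT-PCR, normalized to ACTB, GAPDH, POLR2A; bidirectional fit versus DMSO.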

[8] = read-out: Nuclear factor erythroid 2-related factor 2 (Homo sapiens) (UniProt Q16236); experiment: LTEA_HepaRG_NFE2L2: Life Technologies and Expression Analysis (LTEA) Assay for Nuclear factor erythroid 2-related factor 2 (NFE2L2) Transcription Factor using HepaRG (AID 2283527)
Outline: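 Differentiated human HepaRG cells, serum-free induction medium, exposed 48 h in duplicate to eight half-log concentrations up to 100 uM in 0.5% DMSO. NFE2L2 mRNA by Fluidigm TaqMan qRT-PCR, normalised to ACTB, GAPDH, POLR2A; bidirectional change versus DMSO.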

[9] = read-out: succinate dehydrogenase complex iron sulfur subunit B (SDHB), SDHB (gene 6390); experiment: LTEA_HepaRG_SDHB: Life Technologies and Expression Analysis (LTEA) Assay for succinate dehydrogenase complex iron sulfur subunit B (SDHB) using HepaRG (AID 2283528)
Outline: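 A human HepaRG culture in serum-free induction medium received test chemicals for 48 h over an eight-point range capped at 100 uM. SDHB expression change was quantified by qRT-PCR.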

[10] = read-out: Signal transducer and activator of transcription 3 (Homo sapiens) (UniProt P40763); experiment: LTEA_HepaRG_STAT3: Life Technologies and Expression Analysis (LTEA) Assay for Signal transducer and activator of transcription (STAT3) using HepaRG (AID 2283529)
Outline: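 Differentiated HepaRG cells, serum-free induction medium, dosed 48 h in duplicate, 8 half-log concentrations from 100 uM in 0.5% DMSO. STAT3 mRNA by qRT-PCR, normalised to ACTB, GAPDH, POLR2A; bidirectional fit versus DMSO.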

Measured: AC50

Signal transducer and activator of transcription 3 (Homo sapiens), sequence (P40763 whole entry, looked up): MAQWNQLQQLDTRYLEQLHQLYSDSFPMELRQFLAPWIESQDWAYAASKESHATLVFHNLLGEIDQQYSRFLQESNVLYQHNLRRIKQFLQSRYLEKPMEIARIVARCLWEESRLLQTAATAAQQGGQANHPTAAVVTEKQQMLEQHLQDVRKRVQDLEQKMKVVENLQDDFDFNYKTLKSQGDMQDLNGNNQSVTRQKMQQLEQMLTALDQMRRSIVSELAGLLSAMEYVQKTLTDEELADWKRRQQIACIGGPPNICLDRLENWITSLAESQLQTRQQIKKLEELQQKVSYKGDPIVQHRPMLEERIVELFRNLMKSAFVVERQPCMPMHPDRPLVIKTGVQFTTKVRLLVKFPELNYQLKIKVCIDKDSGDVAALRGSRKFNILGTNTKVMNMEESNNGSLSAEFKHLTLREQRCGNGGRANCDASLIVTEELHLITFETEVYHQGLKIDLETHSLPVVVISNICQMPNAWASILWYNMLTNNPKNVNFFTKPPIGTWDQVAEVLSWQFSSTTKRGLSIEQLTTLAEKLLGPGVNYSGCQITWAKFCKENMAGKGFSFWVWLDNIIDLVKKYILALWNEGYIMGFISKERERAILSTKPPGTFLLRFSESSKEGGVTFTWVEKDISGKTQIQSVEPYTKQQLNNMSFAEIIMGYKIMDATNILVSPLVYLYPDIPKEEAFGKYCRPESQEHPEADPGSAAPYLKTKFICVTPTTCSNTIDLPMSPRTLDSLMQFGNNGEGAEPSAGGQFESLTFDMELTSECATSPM
Nuclear factor NF-kappa-B p105 subunit (Homo sapiens), sequence (P19838 whole entry, looked up): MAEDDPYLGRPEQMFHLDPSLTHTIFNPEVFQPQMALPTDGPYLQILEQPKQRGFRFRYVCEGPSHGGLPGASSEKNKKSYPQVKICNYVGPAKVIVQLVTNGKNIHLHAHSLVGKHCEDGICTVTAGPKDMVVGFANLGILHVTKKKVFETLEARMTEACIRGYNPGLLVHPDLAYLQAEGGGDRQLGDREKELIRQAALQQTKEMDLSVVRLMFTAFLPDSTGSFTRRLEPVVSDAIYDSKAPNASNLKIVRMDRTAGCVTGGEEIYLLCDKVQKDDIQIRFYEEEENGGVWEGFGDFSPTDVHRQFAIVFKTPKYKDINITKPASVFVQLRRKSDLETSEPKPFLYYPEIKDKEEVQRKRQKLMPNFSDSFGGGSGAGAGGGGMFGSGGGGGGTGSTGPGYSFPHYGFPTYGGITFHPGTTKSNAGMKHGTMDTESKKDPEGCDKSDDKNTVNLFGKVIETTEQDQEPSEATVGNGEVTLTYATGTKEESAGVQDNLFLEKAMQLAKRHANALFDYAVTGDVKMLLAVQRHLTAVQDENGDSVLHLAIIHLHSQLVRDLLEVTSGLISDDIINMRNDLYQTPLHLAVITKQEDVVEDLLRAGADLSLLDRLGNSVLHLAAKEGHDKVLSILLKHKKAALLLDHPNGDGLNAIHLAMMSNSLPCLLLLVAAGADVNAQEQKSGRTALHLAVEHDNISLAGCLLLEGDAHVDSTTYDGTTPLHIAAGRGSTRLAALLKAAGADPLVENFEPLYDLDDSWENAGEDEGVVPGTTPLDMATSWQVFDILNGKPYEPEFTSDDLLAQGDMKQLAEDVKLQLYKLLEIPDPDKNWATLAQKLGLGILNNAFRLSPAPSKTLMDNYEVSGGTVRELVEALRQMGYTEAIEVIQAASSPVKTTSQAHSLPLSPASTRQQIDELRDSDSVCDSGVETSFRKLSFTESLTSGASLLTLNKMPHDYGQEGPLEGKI
Nuclear factor erythroid 2-related factor 2 (Homo sapiens), sequence (Q16236 whole entry, looked up): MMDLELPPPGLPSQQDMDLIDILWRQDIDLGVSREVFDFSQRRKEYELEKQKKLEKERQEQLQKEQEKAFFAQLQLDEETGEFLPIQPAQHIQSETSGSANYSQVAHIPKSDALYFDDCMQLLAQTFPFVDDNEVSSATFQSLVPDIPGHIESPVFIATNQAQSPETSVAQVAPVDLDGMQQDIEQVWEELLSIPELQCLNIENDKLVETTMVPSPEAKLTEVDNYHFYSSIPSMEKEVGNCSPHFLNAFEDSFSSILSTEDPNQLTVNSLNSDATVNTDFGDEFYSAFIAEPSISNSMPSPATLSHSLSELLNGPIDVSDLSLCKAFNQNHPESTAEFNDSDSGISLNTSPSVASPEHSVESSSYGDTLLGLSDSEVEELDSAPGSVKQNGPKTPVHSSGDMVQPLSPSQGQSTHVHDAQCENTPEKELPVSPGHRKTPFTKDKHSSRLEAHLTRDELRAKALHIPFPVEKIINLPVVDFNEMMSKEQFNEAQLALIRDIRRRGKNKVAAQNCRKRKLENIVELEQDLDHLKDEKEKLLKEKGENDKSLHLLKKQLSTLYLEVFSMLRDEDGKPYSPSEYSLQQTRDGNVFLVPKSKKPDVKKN

CO/N=C(/C1=NOCCO1)c1ccccc1Oc1ncnc(Oc2ccccc2Cl)c1F
active: [1] 5.88 µM | [5] 24.8 µM | [6] 11.7 µM | [8] 50 µM | [10] 6.5 µM
inactive: [2] | [3] | [4] | [7] | [9]

O=P(O)(O)CCCl
inactive: all assays above

CCOc1nc(F)cc2nc(S(=O)(=O)Nc3c(Cl)cccc3Cl)nn12
active: [5] 50 µM
inactive: all other assays above

CN=C=S
inactive: all assays above

COC(=O)NC(=S)Nc1ccccc1NC(=S)NC(=O)OC
active: [8] 50 µM
inactive: all other assays above

CCSC(=O)N1CCCCCC1
active: [2] 12.6 µM
inactive: all other assays above

Cc1c(COC(=O)[C@@H]2[C@H](/C=C(\Cl)C(F)(F)F)C2(C)C)cccc1-c1ccccc1
active: [2] 0.703 µM
inactive: all other assays above

CNC(=O)Oc1cccc2ccccc12
inactive: all assays above

O=C1C2CC=CCC2C(=O)N1SC(Cl)(Cl)Cl (stereo not given)
inactive: all assays above

CC(C)Oc1cccc(NC(=O)c2ccccc2C(F)(F)F)c1
active: [1] 78.5 µM | [6] 50 µM
inactive: all other assays above

O=C(Nc1ccccc1-c1ccc(Cl)cc1)c1cccnc1Cl
active: [1] 21 µM | [10] 0.539 µM
inactive: all other assays above

Nc1c(Cl)c(F)nc(OCC(=O)O)c1Cl
inactive: all assays above

CC1(C)CON(Cc2ccccc2Cl)C1=O
active: [1] 22.5 µM
inactive: all other assays above

CCCC(=NOCC)C1=C(O)CC(CC(C)SCC)CC1=O (stereo not given)
inactive: all assays above

CC(C)=CC1C(C(=O)OCc2coc(Cc3ccccc3)c2)C1(C)C (stereo not given)
active: [6] 50 µM
inactive: all other assays above

CCOc1nc(C(Cl)(Cl)Cl)ns1
active: [2] 1.72 µM | [3] 0.801 µM | [4] 1.25 µM | [5] 1.34 µM | [6] 0.95 µM | [7] 0.993 µM | [8] 1.12 µM | [10] 50 µM
inactive: [1] | [9]

COc1cc(OC)nc(NC(=O)NS(=O)(=O)c2ncccc2OCC(F)(F)F)n1
active: [6] 0.129 µM
inactive: all other assays above

COP(=O)(OC)O/C(C)=C/C(=O)N(C)C
inactive: all assays above
